Vif imaging: HIV Vif inhibition | HEK293T cells, Vif self-association by quenched fluorescence, imaging, 24 h | inhibition, % at 7.49 µM | AID 602346 | hit rate 0.35% among 340,000; in the data active = inhibition above about 50%, passing the limit was not always enough
PvdQ acylase: blocks Pseudomonas aeruginosa PvdQ acylase activity; purified PvdQ acylase, fluorescence plate reader; inhibition, % at 10 µM; hit rate 0.063% among 340,000; AID 488965; in the data active = inhibition above about 30%, passing the limit was not always enough
N-glyco inh: blocks N-linked glycosylation in D54 reporter cells; D54 ERlucT glycosylation luciferase reporter, 24 h; percent of 100 nM tunicamycin response; reporter increase, % at 12.5 µM; hit rate 0.23% among 360,000;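 active = mean luciferase reporter signal, scaled so untreated is 0 and the glycosylation-blocking control 100, at or above a set limit in every replicate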;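 note: luciferase carries N-glycosylation sites so blocking glycosylation raises the light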
PDI inh: inhibitors of human protein disulfide isomerase; hit rate 0.052% among 350,000; inhibition, % at 10 µM; PDI insulin aggregation turbidity, A650, 90 min;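 active = mean inhibition across replicates of 30% or more, whatever share of single replicates reach that level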
ERp5 inh: blocks human ERp5 reductase activity on insulin. AID 651711. Q15084. hit rate 0.05% among 350,000. inhibition, % at 9.99 µM. ERp5 insulin aggregation, absorbance 650 nm, 90 min;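 active = mean replicate inhibition above about 25%, with every replicate also reaching it, limit read from the data, passing the limit was not always enough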
Target sequence (Q15084 whole entry, looked up): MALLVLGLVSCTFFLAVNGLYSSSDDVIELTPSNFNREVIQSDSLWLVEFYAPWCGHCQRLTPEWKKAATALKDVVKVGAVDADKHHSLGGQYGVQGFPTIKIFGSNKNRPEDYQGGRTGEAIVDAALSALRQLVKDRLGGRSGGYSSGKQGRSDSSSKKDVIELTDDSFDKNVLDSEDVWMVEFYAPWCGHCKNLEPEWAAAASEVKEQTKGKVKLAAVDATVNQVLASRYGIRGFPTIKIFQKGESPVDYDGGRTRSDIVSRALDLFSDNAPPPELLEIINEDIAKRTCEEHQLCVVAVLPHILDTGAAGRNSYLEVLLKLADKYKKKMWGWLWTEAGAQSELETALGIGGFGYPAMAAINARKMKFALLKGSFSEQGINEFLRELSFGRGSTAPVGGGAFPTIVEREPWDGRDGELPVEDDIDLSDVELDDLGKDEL
Of the large screens only hits and unclear results are named; the others gave an inactive call. The list is not random: actives were taken first. Their share in the collection is about 0.56%.

CC(Cc1ccccc1)Nc1ncnc2c1ncn2C1OC(CO)C(O)C1O (stereo not drawn)	none
COc1ccc2c(c1)[C@H]1[C@H](CO2)[C@H](c2ccccc2)[C@]2(C)C(=O)Nc3cc(Cl)ccc3C(=O)N12	N-glyco inh 64 (no result: ERp5 inh)
Cn1nc(-c2ccc(Cl)cc2)c2cc(C(=O)NCCCN3CCOCC3)sc21	N-glyco inh 33 (no result: ERp5 inh)
CCCNC(=O)C[C@H]1C[C@@H]2c3cc(NC(=O)CC4CC4)ccc3O[C@@H]2[C@@H](CO)O1	ERp5 inh 61.7 (no result: Vif imaging, PvdQ acylase, N-glyco inh, PDI inh)
CC(=O)Nc1ccc2c(c1)C(=O)N(C)[C@@H]1CC[C@@H](CC(=O)NCC3CC3)O[C@@H]1CO2	none (no result: Vif imaging, PvdQ acylase, N-glyco inh, PDI inh)
CC(NC(=O)CSc1ncccn1)c1ccc(Cl)cc1Cl (stereo not drawn)	none
O=C(/C=C/c1ccc(Br)cc1)c1ccco1	PvdQ acylase 56
COc1ccc(C=O)cc1COc1ccc(C)cc1[N+](=O)[O-]	none
COc1ccc(NC(=O)Nc2ccc3c(c2)C(=O)N([C@H](C)CO)C[C@@H](C)[C@H](CN(C)Cc2ccc(Cl)c(Cl)c2)O3)cc1	none (no result: Vif imaging, PvdQ acylase, N-glyco inh, PDI inh)
CCCN1C(=O)/C(=C/c2ccc(N3CCCC3)c(C)c2)NC1=S	Vif imaging 147 (no result: ERp5 inh)
COc1ccc2cc(C)c3nnc(SCC(=O)Nc4nc(-c5ccc(F)cc5)cs4)n3c2c1	N-glyco inh 38 (no result: ERp5 inh)
O=C(N/N=C1\CCc2ccccc21)c1ccccc1O	none (no result: ERp5 inh)
C=C(C)Cc1c(C)c(C#N)c2nc3ccccc3n2c1NCCCN(C)C	N-glyco inh 37.6 (no result: PvdQ acylase)
CS(=O)(=O)N(CC(=O)N1CCN(Cc2ccccc2)CC1)c1ccccc1F	none
COc1ccc(NC(=O)c2ccc([N+](=O)[O-])o2)cc1	N-glyco inh 30.9
O=C(NNS(=O)(=O)c1ccccc1)c1ccc(F)cc1	none
Cc1nc(-c2ccc(O)c(O)c2)cs1	Vif imaging 67 (no result: ERp5 inh)
CC(=O)c1cccc(NC(=O)CCS(=O)(=O)c2cc3c(cc2C)NC(=O)CO3)c1	none
COc1ccc2c(c1)OC[C@H]1[C@H]2N2C(=O)c3cc(OC)ccc3NC(=O)[C@@]2(C)[C@H]1c1ccccc1	none
CC(=O)Nc1ccc(-n2nnnc2SCC(=O)NC2CCCC2)cc1	none
CCCNC(=O)C[C@H]1CC[C@@H]2[C@@H](COc3ccc(NC(=O)c4ccccc4)cc3C(=O)N2C)O1	ERp5 inh 63.7 (no result: Vif imaging, PvdQ acylase, N-glyco inh, PDI inh)
Cc1ccc2nc(SCC(=O)Nc3ccc4sc(C)nc4c3)c(C#N)cc2c1	N-glyco inh 33.3 (no result: ERp5 inh)
Cc1ccc(S(=O)(=O)N(CC(O)CN2CCOCC2)c2cccc([N+](=O)[O-])c2)cc1 (stereo not drawn)	ERp5 inh 27
CCN(CC)CCC(=O)Nc1cccc2c1C(=O)c1ccccc1C2=O	N-glyco inh 110 (no result: Vif imaging)
CC(=NNC(=O)c1ccncc1)c1ccccc1O	none
CC(=O)Oc1ccc(C2OC(=O)c3ccccc3N2C(C)=O)cc1 (stereo not drawn)	PDI inh 32.1 (no result: ERp5 inh)
COc1cc2c(cc1OC)C(=O)N1[C@H]3c4cc(Cl)ccc4OC[C@@H]3[C@H](c3ccccc3)[C@]1(C)C(=O)N2	N-glyco inh 45
C#CC[N+](C)(C)CCCCCCCCC	N-glyco inh 29.9
Nc1c(N(CCC2=CCCCC2)C(=O)COc2ccc(F)cc2)c(=O)[nH]c(=O)n1Cc1ccccc1	N-glyco inh 55.5 (no result: ERp5 inh)
O=C(COC(=O)c1ccc(Cl)cc1[N+](=O)[O-])NC(=O)c1ccccc1	none
CCOC(=O)C1(CC2CC2)CCN(Cc2cn[nH]c2-c2ccccc2)CC1	none
CCOC(=O)c1oc2cccc(O)c2c1C	none (no result: ERp5 inh)
FC(F)(F)c1nnc(-c2ccccc2)nc1Oc1ccc(Cl)cc1Cl	Vif imaging 51 (no result: ERp5 inh)
CCCCNc1c(-c2ccc(OC)c(Sc3ccc(OC)cc3)c2)nc2cnccn12	Vif imaging 60.7
CCOC(=O)COc1ccc(S(=O)(=O)Nc2ccc(C)cc2)cc1	none (no result: ERp5 inh)
CC(C)NC(=O)NCC[C@H]1CC[C@H](NC(=O)c2ccc(F)cc2)[C@@H](CO)O1	none (no result: Vif imaging, PvdQ acylase, N-glyco inh, PDI inh)
CCOC(=O)N1CCN(c2c(F)cc3[nH]c(=S)[nH]c3c2Br)CC1	none (no result: ERp5 inh)
COc1ccc(C2Nc3ccccc3C(=O)N2c2ccccc2)cc1COc1ccccn1 (stereo not drawn)	none
O=C(O/N=C(\c1ccccc1)c1ccncc1)c1ccccc1F	none
Cc1ccc2nc(SCC(=O)Nc3ccccc3N3CCOCC3)c(C#N)cc2c1	none (no result: ERp5 inh)
CCCCn1c(SCc2c(C)noc2C)nc2cc(S(N)(=O)=O)ccc21	N-glyco inh 40 (no result: ERp5 inh)
Cc1ccc(CNc2ccc3c(c2)OCO3)cc1	Vif imaging 62.5 (no result: ERp5 inh)
CN(Cc1nc2ccccc2n1C)S(=O)(=O)c1ccc(Cl)cc1	Vif imaging 50.4 (no result: ERp5 inh)
C[C@@H]1CN([C@H](C)CO)S(=O)(=O)c2ccc(-c3ccc(F)cc3)cc2O[C@@H]1CN(C)CC1CC1	ERp5 inh 27.4 (no result: Vif imaging, PvdQ acylase, N-glyco inh, PDI inh)
CCCN1C(=O)C(O)(c2c(C)[nH]c3ccccc23)c2ccccc21 (stereo not drawn)	none
CN(C)CCN1C(=O)c2cccc3cc([N+](=O)[O-])cc(c23)C1=O	N-glyco inh 43
C[C@H](CCC(=O)O)[C@H]1CC[C@H]2[C@@H]3CC[C@@H]4C[C@H](O)CC[C@]4(C)[C@H]3CC[C@]12C	none (no result: PDI inh)
C[C@H](CO)N1C[C@H](C)[C@H](CN(C)S(=O)(=O)c2cn(C)cn2)Oc2ncc(C#Cc3ccccc3)cc2C1=O	ERp5 inh 36.2 (no result: Vif imaging, PvdQ acylase, N-glyco inh, PDI inh)
O=C(c1c(O)cc(O)cc1O)C1c2c(cc(O)c3c2O[C@H](c2ccc(O)cc2)[C@@H](O)C3)OC1c1ccc(O)cc1 (stereo partly drawn)	PDI inh 53
Nc1c(N(Cc2ccco2)C(=O)c2ccc(Cl)cc2)c(=O)[nH]c(=O)n1Cc1ccccc1	none
O=C1Nc2ccccc2N(O)N1c1ccc(Cl)cc1	none
CCOC(=O)COc1ccc(S(=O)(=O)c2ccc(OCC(=O)OCC)cc2)cc1	Vif imaging 120
S=C(c1c[nH]c2ccccc12)N1CCCC1	none
COc1ccc(OC)c(S(=O)(=O)Nc2ccc3c(c2)n(C)c(=O)n3C)c1	N-glyco inh 28
O=C(/C=C(\c1ccc(Cl)cc1)n1cncn1)c1ccc(Cl)cc1	N-glyco inh 26.7
O=C(COc1ccc(C(=O)c2ccccc2)cc1)NCc1ccc(F)cc1	N-glyco inh 28.7 (no result: ERp5 inh)
Nc1c(C(=O)Nc2ccc(S(=O)(=O)N3CCCC3)cc2)sc2nc3ccc(OC(F)(F)F)cc3cc12	Vif imaging 95.6, N-glyco inh 99.6 (no result: ERp5 inh)
COc1cc(NC(=O)COc2ccccc2)ccc1NC(=O)c1ccco1	Vif imaging 66
CCCCn1c(-c2ccncc2)nc2c1c(=O)[nH]c(=O)n2CC(C)C	Vif imaging 56.9 (no result: ERp5 inh)
O=C(NN=Cc1ccc(O)cc1)C(=O)NN=Cc1ccc(O)cc1	none
CCN(CCn1cccn1)C(=O)c1cc(COc2c(F)cccc2F)on1	none
COc1ccc(S(=O)(=O)Nc2ccc3c(c2)C(=O)N([C@H](C)CO)C[C@@H](C)[C@@H](CN(C)C(=O)Cc2ccccc2)OCCCC[C@@H](C)O3)cc1	none (no result: Vif imaging, PvdQ acylase, N-glyco inh, PDI inh)
COCCCN1C(=O)C(CC(=O)NCc2cccc3ccccc23)CC(C(=O)N2CCOCC2)=C1C (stereo not drawn)	Vif imaging 67 (no result: PvdQ acylase, PDI inh)

Assay outcomes as filed in PubChem BioAssay.
